Experimental findings from paper PMC12136788 are described below.

In all, about 5,800 sequences were measured (“enrichment r”: median about 0.68, highest 2% from about 11 on). Not all results are given here.

B1: chr12:64128047:64128160:+|CDS|ENSG00000196935|unk|FALSE|unique (ssRNA)
RNA: GGGAGUUCUACAGUCCGACGAUCGGCAGCCUGACCAACAUCAGCCGGCACGACUCCCUCAAGAAGAUCGACAGCCCUCCCAUUAGAAGGUCCACGUCAUCAGGGCAAUACACGGGCUUCAAUGACCACAAGCCACUGGACCCACAACAGAGGAUUGAGCAUCA
B2: chr11:30010719:30012678:-|CDS|ENSG00000182255|control|control|control (ssRNA)
RNA: GGGAGUUCUACAGUCCGACGAUCUUUGCUCAAGAAAUUUCGGAGCUCUACUUCUUCUUCCCUGGGGGACAAGUCAGAGUAUCUAGAGAUGGAAGAAGGAGUUAAGGAAUCUCUGUGUGCAAAGGAGGAGAAGUGUCAGGGAAACAACAGAGGAUUGAGCAUCA
B3: chr11:101473508:101473773:-|CDS|ENSG00000137672|control|control|control (ssRNA)
RNA: GGGAGUUCUACAGUCCGACGAUCUCCUCAAAUAAUAUCUGAAGGUCUUUAUGCAAUUGCUGUAGUUUUAAGUUUCUCUAGGAUAGCUUAUAUUUUACCAGCAAAUGAAAGCUUUGGACCUCUGCAGAUAUCACUUGGAAGAACCAACAGAGGAUUGAGCAUCA
B4: ENSG00000092201:stop:overlap|stop_codon|ENSG00000092201|stop_codon|NA|stop_codon (ssRNA)
RNA: GGGAGUUCUACAGUCCGACGAUCUUCCCCGCGUGCCAGCCUUGGUCAUGCAUAGCAGCACCUCUCGCAGUCUCUUCCCGCCCUAGAAGAGGCAACAUCCUUCCCUCCUACUCCGUGGUCACGUCUUGCUGCCCUCCCCUGCCGCAACAGAGGAUUGAGCAUCA
B5: chr8:143915815:143915916:-|3pUTR|ENSG00000178209|msi1|FALSE|unique (ssRNA)
RNA: GGGAGUUCUACAGUCCGACGAUCGCCAGGUGCCUUGGAGGGUCCCAAGCUGGGCCCCAGCCCACCCUCCUGUCUUCCCAGGGUAGCCCGCCUGCCAGUCCUAGCUGCACAGGGCAGCUGGGCCCAACCCUGUCUGUAGAGGGCCAACAGAGGAUUGAGCAUCA
B6: chr1:17067933:17068034:-|3pUTR|ENSG00000117115|msi1|total|mutant (ssRNA)
RNA: GGGAGUUCUACAGUCCGACGAUCACAUAAGGACCCUGGCCUACCCUCCAGCCCAACAGCCAGUUCUGGGUCAGCUGCCAACUCCGGGGUGGUUUGAUUAUCCCAUUGAAAUUCACCAGUGCCUUUGCCAAAGACCCUCUCAUUCAACAGAGGAUUGAGCAUCA
B7: chr22:31279490:31279591:+|3pUTR|ENSG00000182541|msi1|FALSE|unique (ssRNA)
RNA: GGGAGUUCUACAGUCCGACGAUCAGCAGCUUGGGCUGGGAAGAGGUGGUGGCAGAGUCUCAAAGCUGAGAUGCUGAGAGAGAUAGCUCCCUGAGCUGGGCCAUCUGACUUCUACCUCCCAUGUUUGCUCUCCCAACUCAUUAGCAACAGAGGAUUGAGCAUCA
B8: chr1:193029531:193029688:-|CDS|ENSG00000116750|unk|total|mutant (ssRNA)
RNA: GGGAGUUCUACAGUCCGACGAUCUUGAUAUCUUCACUUUUAUAUUUUACCGGUAAUUAAUAAUGCUUGUGCUACUCAAGCCACCGUGAGUGUGUUACUGAACUGUACCCACCAGGAUGUCCAUUCCGGCGAGACAUUAUCAGACAACAGAGGAUUGAGCAUCA
B9: ENSG00000099250:stop:overlap|stop_codon|ENSG00000099250|stop_codon|NA|stop_codon (ssRNA)
RNA: GGGAGUUCUACAGUCCGACGAUCCAAUUCACGGAGAAAUGUGGUCAUCUGGAAAAGGAGUCUGCUCCCUGGAUGCGAAUCUGUAGCCUGGAUUCUGGAAGGCGAUGCUGAUUUAGGAGGUGGAGUGAAUGGAGAAUUGAAAAGCAACAGAGGAUUGAGCAUCA
B10: chr12:10081268:10081413:-|three_prime_utr|ENSG00000150048|control|control|control (ssRNA)
RNA: GGGAGUUCUACAGUCCGACGAUCUCAGUACUACCAGCUCUCCAAUACUGGUCAAGACACCAUUUCUCAAAUGGAAGAAAGAUUAGGAAAUACGUCCCAAGAGUUGCAAUCUCUUCAAGUCCAGAAUAUAAAGCUUGCAGGAAGCAACAGAGGAUUGAGCAUCA
B11: chr15:63774837:63774950:-|CDS|ENSG00000103657|unk|total|mutant (ssRNA)
RNA: GGGAGUUCUACAGUCCGACGAUCGUAACAACAUUUCUUAAAGGAGUCACUAUUCCUAAUUCUGGGGCAGACACUUCCGGUCGCCGAUCCGCUUCUGAGUUGCUGCUUGGUUUGGCAGCUCAACGAGGCUCAUUGCGAUAUCUUCAACAGAGGAUUGAGCAUCA
B12: ENSG00000086827:stop:overlap|stop_codon|ENSG00000086827|stop_codon|NA|stop_codon (ssRNA)
RNA: GGGAGUUCUACAGUCCGACGAUCUAAUUCGUGCCUUGUUUCAGAACACAGAAAGAAGAGCAGCUGCCCUUGCUAAAAUUAAAUAGCUCCAUCUUCUUAAGAAAGCUAUGUCUUGAAUAUGUGGAUUCUUCCCUUGGCAUAAUUCAACAGAGGAUUGAGCAUCA
B13: chr10:27397735:27399240:-|CDS|ENSG00000182077|control|control|control (ssRNA)
RNA: GGGAGUUCUACAGUCCGACGAUCUCUUCUAGGCUACCCAGUGUUACAAAGUGCAAUUUCAACAAUAAUAGGGGUGUGUGUUUUAGCUGCAGCGAAAGCAUACAUCUUCAGAACAUUUUUUAAGAUUAUGUUUCUUGUUAUGAUCAACAGAGGAUUGAGCAUCA
B14: ENSG00000124766:be:win_3751|3pUTR|ENSG00000124766|bound_else_gene|NA|bound_elsewhere_windowed (ssRNA)
RNA: GGGAGUUCUACAGUCCGACGAUCUUGUACAUUUAAGUCUGUAUUAUAAUAAGCAAAAAGAUUGUGUGUAUGUAUGUUUAAUAUAACAUGACAGGCACUAGGACGUCUGCCUUUUUAAGGCAGUUCCGUUAAGGGUUUUUGUUUCAACAGAGGAUUGAGCAUCA
B15: chr13:45957189:45957298:-|CDS|ENSG00000123200|unk|total|mutant (ssRNA)
RNA: GGGAGUUCUACAGUCCGACGAUCUGUUUUUGUUUUCUUCAAACCGGGCACCAUAAAACAAGCUUACACGAGUGCUCCAAUGGCCGACAAUGAAUUACUUCGAUUGAGUCUUCGGUUAUUUAAGCGGAAGACUACUUGCCAUGCCAACAGAGGAUUGAGCAUCA
B16: chrX:130230552:130230660:-|CDS|ENSG00000056277|unk|total|mutant (ssRNA)
RNA: GGGAGUUCUACAGUCCGACGAUCAUCAGAACGUCCAUGUGAUGAAGACAAGACUGAUUCAGAGACAGGAAAGUUGAUCAUGUCCGUCAAUGAGUUUUAUUAUGGAAGGCAUGAAGGAGUCACUGAGAAAGAGCCAAAGACUUACAACAGAGGAUUGAGCAUCA
B17: ENSG00000107863:be:win_2551|CDS|ENSG00000107863|bound_else_gene|NA|bound_elsewhere_windowed (ssRNA)
RNA: GGGAGUUCUACAGUCCGACGAUCUUAAUUCGCCGUCAGCUCUCACAUGACCACGAAUCUGUUGGCCCUCCUAGCCUGGAUGCUCAGCCCAACUCAAAGACAGAAAGAUCAAAAUCAUAUGAUGAGGGUCUGGAUGAUUACAGACAACAGAGGAUUGAGCAUCA
B18: chr20:57651677:57651767:-|3pUTR|ENSG00000124225|msi1_unk|FALSE|overlapping (ssRNA)
RNA: GGGAGUUCUACAGUCCGACGAUCGUUGAGCUGUGUCUUGAAGGCAAAAGAAAAAAAAUUUCUACAGUAGUCUUUCUUGUUUCUAGUUGAGCUGCGUGCGUGAAUGCUUAUUUUCUUUUGUUUAUGAUAAUUUCACUUAACUUUCAACAGAGGAUUGAGCAUCA
B19: ENSG00000124766:be:win_3701|3pUTR|ENSG00000124766|bound_else_gene|NA|bound_elsewhere_windowed (ssRNA)
RNA: GGGAGUUCUACAGUCCGACGAUCUCAGGUUUAUAGCUGUUGUGUUUAAAAAUUGAAAAAAGUGGAAAACAUCUUUGUACAUUUAAGUCUGUAUUAUAAUAAGCAAAAAGAUUGUGUGUAUGUAUGUUUAAUAUAACAUGACAGCAACAGAGGAUUGAGCAUCA
B20: chr4:1716041:1716142:-|3pUTR|ENSG00000168936|msi1|total|mutant (ssRNA)
RNA: GGGAGUUCUACAGUCCGACGAUCAGGCUUCCCCGAGCGCUCAGCAGGUGAAGGCAGCAGGGGCCAUGGCCGGGAGCCAGGCCCCGCUUUGAACUGAGUUUCAAGGGCUGCCAAAGAGGGGCAGUGGGUUGGGGUUGUUUUUACCAACAGAGGAUUGAGCAUCA
B21: chr6:158785413:158785514:-|CDS|ENSG00000092820|msi1|FALSE|unique (ssRNA)
RNA: GGGAGUUCUACAGUCCGACGAUCGAGCUCAUCCAGGACAUCACCCAGAAACUUUUCUUCCUCCAAGUGAAGGAAGGAAUCCUUAGCGAUGAGAUCUACUGCCCCCCUGAGACUGCCGUGCUCUUGGGGUCCUACGCUGUGCAGCAACAGAGGAUUGAGCAUCA
B22: chr10:113876644:113876745:+|CDS|ENSG00000196865|msi1|total|mutant (ssRNA)
RNA: GGGAGUUCUACAGUCCGACGAUCGGUUAAUGAUGCAGAUGCCAGCCUUUGGCAAGAACCCGAAGUUUCCUGCUGGCCAACUCCCGUCAUACUUGGACCUCGUGGAAACAUGUUGUUUUCUUUGAUUGGAGAGGGACACAAAGACAACAGAGGAUUGAGCAUCA

The target in the assay is T1, UNK ZnF1-6 (called full-length) (human, UniProt Q9C0B0 30-357).
T1 sequence: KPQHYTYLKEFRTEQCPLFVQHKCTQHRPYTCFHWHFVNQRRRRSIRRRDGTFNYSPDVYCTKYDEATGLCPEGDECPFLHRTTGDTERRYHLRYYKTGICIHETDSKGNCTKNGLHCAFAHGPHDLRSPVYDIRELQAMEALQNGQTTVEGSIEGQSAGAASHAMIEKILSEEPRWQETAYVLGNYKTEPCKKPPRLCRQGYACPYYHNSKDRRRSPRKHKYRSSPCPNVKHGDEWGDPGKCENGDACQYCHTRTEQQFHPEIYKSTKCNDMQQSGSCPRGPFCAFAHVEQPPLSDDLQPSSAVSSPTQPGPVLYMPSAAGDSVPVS
The experiment in a line: nsRBNS (natural sequence RNA bind-n-seq); RBNS binding buffer (assumed for nsRBNS): 25 mM Tris pH 7.5, 150 mM KCl, 3 mM MgCl2, 0.01% Triton X-100, 500 ug/ml BSA, 20 U/ml SUPERase-In, 4 C; UNK is unkempt and MSI1 is Musashi-1; names of the RNAs are library labels; protein concentration not given here; high values mean tight binding.
In the case of B1, the binding signal was 1.28 enrichment R.
In turn, B2 showed a binding signal of 0.697 enrichment R.
Regarding B3, the binding signal turned out to be 0.473 enrichment R.
As for B4, the figure is 0.859 enrichment R; as for B5, 1.03 enrichment R; as for B6, 0.749 enrichment R.
B7 showed a binding signal of 0.852 enrichment R.
As for B8, the figure is 0.805 enrichment R.
For B9, the binding signal amounted to 0.76 enrichment R.
As for B10, the figure is 0.413 enrichment R; as for B11, 0.574 enrichment R.
Molecule B12 gave a binding signal of 1.49 enrichment R.
As for B13, the figure is 0.38 enrichment R.
With B14, the binding signal stood at 0.359 enrichment R.
With B15, the binding signal stood at 0.325 enrichment R.
Consider B16, for which the binding signal amounted to 0.608 enrichment R.
As for B17, the binding signal is 0.436 enrichment R.
The value for B18 was 1.22 enrichment R.
As for B19, the figure is 0.65 enrichment R; as for B20, 0.696 enrichment R; as for B21, 0.521 enrichment R.
B22 showed a binding signal of 0.577 enrichment R.
